Assay results taken from ChEMBL document CHEMBL3988442, “University of Dundee, Small-Polar-MMV Screening Library” (2021).
For some of these results: Potency and affinity values are given separately.

Tests used:
Design in all cases: scale not given: direction of the effect not stated beside the values
[1] = biological target: Protein translocase subunit SecA (Escherichia coli (strain K12)) (UniProt P10408); test: Assay to Identify E. coli SecA ATPase Inhibitors; assay type: functional; settings: 30 µM
[2] = biological target: T1, Ubiquitin-activating enzyme e1, putative (Leishmania donovani (strain BPK282A1)) (UniProt E9BSI1); test: Leishmania donovani Ubiquitin Activating Enzyme (LdE1); assay type: functional; settings: 30 µM
T1 sequence (whole entry): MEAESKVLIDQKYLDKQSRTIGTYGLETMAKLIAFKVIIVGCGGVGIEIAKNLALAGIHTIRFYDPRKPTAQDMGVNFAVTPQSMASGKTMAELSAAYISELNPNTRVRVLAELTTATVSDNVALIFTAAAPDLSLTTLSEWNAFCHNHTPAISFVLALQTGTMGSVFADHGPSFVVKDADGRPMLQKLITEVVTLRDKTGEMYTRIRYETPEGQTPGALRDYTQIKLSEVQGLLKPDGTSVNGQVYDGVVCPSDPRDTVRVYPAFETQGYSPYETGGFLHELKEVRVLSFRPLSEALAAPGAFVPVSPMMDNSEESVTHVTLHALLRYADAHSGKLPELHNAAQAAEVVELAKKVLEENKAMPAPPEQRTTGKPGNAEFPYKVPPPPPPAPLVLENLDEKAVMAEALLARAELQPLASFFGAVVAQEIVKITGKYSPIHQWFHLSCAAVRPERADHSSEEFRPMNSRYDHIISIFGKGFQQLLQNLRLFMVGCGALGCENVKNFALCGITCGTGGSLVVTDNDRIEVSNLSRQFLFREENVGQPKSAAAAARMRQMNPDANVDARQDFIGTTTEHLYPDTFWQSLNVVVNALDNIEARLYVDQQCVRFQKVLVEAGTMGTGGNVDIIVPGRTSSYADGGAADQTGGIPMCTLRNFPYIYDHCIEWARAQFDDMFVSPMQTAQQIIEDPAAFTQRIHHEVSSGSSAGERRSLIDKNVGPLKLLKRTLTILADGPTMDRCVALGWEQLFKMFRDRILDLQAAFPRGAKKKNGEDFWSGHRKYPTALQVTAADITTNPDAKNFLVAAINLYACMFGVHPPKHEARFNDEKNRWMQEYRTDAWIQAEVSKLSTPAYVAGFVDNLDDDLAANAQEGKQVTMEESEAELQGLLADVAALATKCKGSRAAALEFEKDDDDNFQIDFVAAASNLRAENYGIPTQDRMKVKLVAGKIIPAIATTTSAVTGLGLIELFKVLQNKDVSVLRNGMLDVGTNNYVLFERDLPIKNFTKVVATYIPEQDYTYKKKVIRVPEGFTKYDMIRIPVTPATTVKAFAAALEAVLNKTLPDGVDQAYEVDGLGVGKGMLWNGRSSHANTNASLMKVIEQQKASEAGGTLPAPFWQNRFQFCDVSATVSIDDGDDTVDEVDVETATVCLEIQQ

[3] = biological target: AMP-activated protein kinase, AMPK (Homo sapiens) (UniProt P54646+O43741+P54619+Q9UGJ0+Q9Y478+Q13131+Q9UGI9); test: AMP-dependent Kinase enzyme assay. An in vitro enzyme assay that detects ADP turnover that is directly proportional to AMPK activity. This uses naive AMPK that is activated during the assay with MK-8722; assay type: functional; settings: 30 µM
[4] = biological target: Sialic acid-binding Ig-like lectin 9 (Homo sapiens) (UniProt Q9Y336); test: Hs-Siglec9 ALPHAscreen SOP 20170721; settings: 10 µM
Trypanosoma cruzi = test: Trypanosoma cruzi phosphomannomutase and mannose-1-phosphate guanylyltransferase assay; assay type: functional; settings: 10 µM
[5] = biological target: T2, Arginase-2, mitochondrial (Homo sapiens) (UniProt P78540); test: in vitro enzyme assay to detect the production of urea directly proportional to the activity of Arginase II; assay type: functional; settings: 33.3 µM; further: in the data most compounds retested in dose-response had high values
T2 sequence (whole entry): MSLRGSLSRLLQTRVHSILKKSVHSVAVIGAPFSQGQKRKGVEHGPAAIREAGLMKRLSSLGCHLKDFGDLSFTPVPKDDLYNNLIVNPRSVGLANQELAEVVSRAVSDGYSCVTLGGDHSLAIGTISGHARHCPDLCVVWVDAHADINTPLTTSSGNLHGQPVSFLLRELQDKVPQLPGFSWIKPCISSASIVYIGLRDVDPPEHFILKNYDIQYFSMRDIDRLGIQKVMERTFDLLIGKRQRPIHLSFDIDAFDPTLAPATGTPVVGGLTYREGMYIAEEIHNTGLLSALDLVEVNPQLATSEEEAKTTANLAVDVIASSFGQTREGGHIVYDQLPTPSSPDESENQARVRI

[6] = biological target: T3, Proteasome subunit beta (Trypanosoma cruzi) (UniProt O96673); test: Trypanosoma cruzi proteasome chymotrypsin-like activity (TcProtChymo) assay.; further: in the data most compounds retested in dose-response had high values; assay type: functional; settings: 9.37 µM
T3 sequence (whole entry): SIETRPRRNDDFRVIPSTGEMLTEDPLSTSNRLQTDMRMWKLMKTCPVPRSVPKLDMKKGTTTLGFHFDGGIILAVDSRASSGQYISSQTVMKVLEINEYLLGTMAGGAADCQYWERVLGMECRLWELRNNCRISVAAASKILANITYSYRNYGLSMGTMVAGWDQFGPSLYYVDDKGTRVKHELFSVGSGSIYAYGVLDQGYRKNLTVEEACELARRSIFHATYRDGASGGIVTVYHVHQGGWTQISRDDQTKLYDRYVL

Homo sapiens = species: Homo sapiens; test: To identify inhibition of the IFN signalling (Jak-Stat) pathway via expression of an eGFP reporter gene under the control of an IFN-stimulated response element (ISRE) containing MxA promoter.; assay type: functional; settings: 30 µM
[7] = biological target: T4, Tyrosyl-tRNA synthetase, putative (Trypanosoma cruzi (strain CL Brener)) (UniProt Q4DSP6); test: Trypanosoma cruzi tyrosyl tRNA synthetase (TcYRS) _High Tyrosine SOP; assay type: functional; settings: 30 µM; further: in the data most compounds retested in dose-response had high values
T4 sequence (whole entry): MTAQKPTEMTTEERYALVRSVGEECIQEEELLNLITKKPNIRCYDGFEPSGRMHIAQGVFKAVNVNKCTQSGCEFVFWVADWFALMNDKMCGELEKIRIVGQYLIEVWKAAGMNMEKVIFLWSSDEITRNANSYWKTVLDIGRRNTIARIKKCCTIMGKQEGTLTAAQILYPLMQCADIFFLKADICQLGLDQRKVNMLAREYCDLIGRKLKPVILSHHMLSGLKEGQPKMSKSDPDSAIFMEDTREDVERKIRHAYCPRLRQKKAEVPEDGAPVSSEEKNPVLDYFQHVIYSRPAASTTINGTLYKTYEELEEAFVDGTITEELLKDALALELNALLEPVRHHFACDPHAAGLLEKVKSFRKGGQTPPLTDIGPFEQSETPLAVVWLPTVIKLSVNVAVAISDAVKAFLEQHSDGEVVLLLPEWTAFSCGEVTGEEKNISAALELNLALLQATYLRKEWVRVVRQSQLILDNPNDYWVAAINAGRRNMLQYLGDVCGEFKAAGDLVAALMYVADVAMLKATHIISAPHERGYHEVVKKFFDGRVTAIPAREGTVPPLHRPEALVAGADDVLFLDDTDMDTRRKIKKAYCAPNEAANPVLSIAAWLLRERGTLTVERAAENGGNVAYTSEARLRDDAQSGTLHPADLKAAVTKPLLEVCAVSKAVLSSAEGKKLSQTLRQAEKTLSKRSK

[8] = biological target: T4, Tyrosyl-tRNA synthetase, putative (Trypanosoma cruzi (strain CL Brener)); test: Trypanosoma cruzi tyrosyl tRNA synthetase (TcYRS) SOP; assay type: functional; settings: 30 µM
[9] = biological target: Chromo domain-containing protein 1 (Saccharomyces cerevisiae (strain ATCC 204508 / S288c) (Baker's yeast)) (UniProt P32657); test: ScCHD-1 Enzyme Inhibition Assay; assay type: functional; settings: 30 µM; further: in the data most compounds retested in dose-response had high values
Sequence of Chromo domain-containing protein 1 (Saccharomyces cerevisiae (strain ATCC 204508 / S288c) (Baker's yeast)) (P32657 whole entry, the tested form may be a part): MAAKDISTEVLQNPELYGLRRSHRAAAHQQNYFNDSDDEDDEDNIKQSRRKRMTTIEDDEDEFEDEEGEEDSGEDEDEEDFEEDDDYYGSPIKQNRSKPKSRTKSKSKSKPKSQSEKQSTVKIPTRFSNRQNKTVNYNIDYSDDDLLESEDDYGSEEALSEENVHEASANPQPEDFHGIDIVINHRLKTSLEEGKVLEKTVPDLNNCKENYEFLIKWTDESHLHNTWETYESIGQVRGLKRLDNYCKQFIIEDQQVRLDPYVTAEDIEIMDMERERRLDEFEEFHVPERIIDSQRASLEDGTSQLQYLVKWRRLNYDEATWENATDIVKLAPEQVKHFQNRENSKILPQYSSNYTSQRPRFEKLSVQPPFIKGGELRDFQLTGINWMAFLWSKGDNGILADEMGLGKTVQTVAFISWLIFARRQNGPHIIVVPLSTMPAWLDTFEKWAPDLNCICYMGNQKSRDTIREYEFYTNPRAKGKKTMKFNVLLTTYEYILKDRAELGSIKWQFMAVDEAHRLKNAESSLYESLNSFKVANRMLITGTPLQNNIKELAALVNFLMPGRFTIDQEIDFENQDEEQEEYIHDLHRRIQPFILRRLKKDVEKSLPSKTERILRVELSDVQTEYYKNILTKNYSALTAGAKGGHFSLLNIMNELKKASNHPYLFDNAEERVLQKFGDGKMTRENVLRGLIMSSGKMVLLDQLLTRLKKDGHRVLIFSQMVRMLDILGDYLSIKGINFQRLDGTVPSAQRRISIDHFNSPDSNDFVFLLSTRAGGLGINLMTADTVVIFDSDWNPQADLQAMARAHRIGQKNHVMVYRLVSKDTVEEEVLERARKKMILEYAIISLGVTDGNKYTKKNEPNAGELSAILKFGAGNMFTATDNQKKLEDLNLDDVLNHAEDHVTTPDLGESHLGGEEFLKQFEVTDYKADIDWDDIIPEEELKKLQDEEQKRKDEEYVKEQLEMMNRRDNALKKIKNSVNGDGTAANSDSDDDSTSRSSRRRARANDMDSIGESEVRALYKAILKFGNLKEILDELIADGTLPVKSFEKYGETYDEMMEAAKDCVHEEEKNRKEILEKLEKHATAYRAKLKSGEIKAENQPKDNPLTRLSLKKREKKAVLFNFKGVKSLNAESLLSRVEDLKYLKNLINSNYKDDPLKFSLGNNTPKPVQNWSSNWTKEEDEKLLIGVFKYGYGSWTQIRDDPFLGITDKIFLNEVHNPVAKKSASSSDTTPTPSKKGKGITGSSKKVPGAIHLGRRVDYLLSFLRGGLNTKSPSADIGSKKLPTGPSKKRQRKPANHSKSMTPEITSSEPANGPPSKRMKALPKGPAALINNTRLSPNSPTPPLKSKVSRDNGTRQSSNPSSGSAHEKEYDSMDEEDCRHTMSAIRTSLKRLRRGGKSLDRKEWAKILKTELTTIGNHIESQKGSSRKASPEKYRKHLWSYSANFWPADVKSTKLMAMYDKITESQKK

Sequence of Sialic acid-binding Ig-like lectin 9 (Homo sapiens) (Q9Y336 whole entry): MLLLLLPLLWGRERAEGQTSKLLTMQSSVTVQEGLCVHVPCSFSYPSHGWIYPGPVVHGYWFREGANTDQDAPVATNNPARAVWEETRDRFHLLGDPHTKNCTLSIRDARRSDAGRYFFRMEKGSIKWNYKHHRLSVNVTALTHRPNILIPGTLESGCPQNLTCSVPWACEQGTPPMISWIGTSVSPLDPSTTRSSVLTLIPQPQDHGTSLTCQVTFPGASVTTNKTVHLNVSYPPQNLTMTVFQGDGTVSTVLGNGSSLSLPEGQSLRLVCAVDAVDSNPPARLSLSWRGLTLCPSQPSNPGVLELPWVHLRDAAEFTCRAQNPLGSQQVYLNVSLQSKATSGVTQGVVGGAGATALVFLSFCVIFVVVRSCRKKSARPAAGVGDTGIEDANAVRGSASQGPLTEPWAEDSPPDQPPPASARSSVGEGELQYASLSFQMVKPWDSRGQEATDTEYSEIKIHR
Sequence of Protein translocase subunit SecA (Escherichia coli (strain K12)) (P10408 whole entry): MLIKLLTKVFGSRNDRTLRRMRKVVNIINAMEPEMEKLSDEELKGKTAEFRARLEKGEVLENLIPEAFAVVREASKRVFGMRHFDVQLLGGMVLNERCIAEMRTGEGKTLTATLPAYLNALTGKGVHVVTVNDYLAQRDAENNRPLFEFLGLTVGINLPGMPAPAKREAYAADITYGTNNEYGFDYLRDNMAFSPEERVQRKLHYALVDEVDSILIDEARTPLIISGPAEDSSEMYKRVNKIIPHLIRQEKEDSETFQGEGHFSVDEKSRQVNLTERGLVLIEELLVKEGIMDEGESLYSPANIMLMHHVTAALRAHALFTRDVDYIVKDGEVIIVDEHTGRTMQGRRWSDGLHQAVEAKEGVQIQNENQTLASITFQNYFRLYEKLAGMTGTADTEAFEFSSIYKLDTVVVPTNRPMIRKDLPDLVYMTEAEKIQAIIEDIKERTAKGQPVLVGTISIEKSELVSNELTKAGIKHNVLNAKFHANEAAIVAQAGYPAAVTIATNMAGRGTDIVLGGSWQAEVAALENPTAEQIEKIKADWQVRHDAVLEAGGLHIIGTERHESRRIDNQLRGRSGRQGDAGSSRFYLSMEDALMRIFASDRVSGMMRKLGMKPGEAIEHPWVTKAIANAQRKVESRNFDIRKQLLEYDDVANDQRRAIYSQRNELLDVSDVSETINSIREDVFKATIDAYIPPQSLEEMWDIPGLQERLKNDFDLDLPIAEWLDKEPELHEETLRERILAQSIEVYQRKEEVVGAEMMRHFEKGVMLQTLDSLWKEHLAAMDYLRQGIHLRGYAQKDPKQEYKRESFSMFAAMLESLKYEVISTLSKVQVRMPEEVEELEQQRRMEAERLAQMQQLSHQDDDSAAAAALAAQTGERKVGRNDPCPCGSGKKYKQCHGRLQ

| SMILES | Percent Effect [1] [%] | Percent Effect [2] [%] | Percent Effect [3] [%] | Percent Effect [4] [%] | Percent Effect (Trypanosoma cruzi) [%] | Percent Effect [5] [%] | Percent Effect [6] [%] | Percent Effect (Homo sapiens) [%] | Percent Effect [7] [%] | Percent Effect [8] [%] | Percent Effect [9] [%] |
| --- | --- | --- | --- | --- | --- | --- | --- | --- | --- | --- | --- |
| Cc1cc(CN2CCc3nn(C)c(=O)cc3C2)on1 | -2.46 | 12.5 | -228 | -1.88 | -0.0972 | 4.86 | 6.84 | -5.36 | -3.16 | -7.69 | -2.45 |
| CC1CCN(C(=O)CN(Cc2ccco2)C2CC2)CC1 | -1.66 | 2.6 | 6.73 | 0.322 | 6.95 | -1.47 | 7.84 | 3.81 | 1.91 | 7.06 | -5.98 |
| O=C(C1=CCCC1)N1CCC[C@]2(C[C@@H](Oc3ncccc3F)CO2)C1 | -0.607 | -5.48 | -7.12 | 6.71 | 3.77 | 0.399 | 23.2 | 23.5 | 5.21 | 13.6 | -3.32 |
| Cc1cc(C(=O)N2CC[C@H](OCC3CC3)[C@@H]2Cc2cccnc2)no1 | -2.54 | 0 | 0.886 | -3.88 | 0.772 | -36.4 | 4.79 | -3.71 | -1.04 | -2.5 | -5.62 |
| CC(C)c1noc(CCC(=O)NC(C)c2nnc3n2CCCCC3)n1 (stereo not given) | -2.21 | -2.7 | -3.53 | -8.65 | -1.47 | -2.23 | 2.83 | -7.58 | -9.68 | 1.24 | 80 |
| CC(C)Cc1noc(CN2CCOC(Cn3cncn3)C2)n1 (stereo not given) | -1.12 | 10.8 | 2.5 | -4.71 | -6.22 | 4.25 | 0.718 | 16.7 | 0 | 13.4 | -0.689 |
| CCOc1ccc(Cl)cc1CNCCCn1ccnc1 | -0.524 | 6.67 | 7.15 | -7.03 | -5.5 | -9.68 | 19 | 11 | -2.12 | 5.13 | -11.2 |
| Cc1cc(C(=O)N2CCCC2c2nnc3n2CCCCC3)no1 (stereo not given) | -2.02 | 6.94 | -6.41 | -2.93 | 0.291 | 2.21 | 21.1 | -18.8 | 6.32 | 12.8 | -5.42 |
| Cc1cnc(C(=O)N2CCCC(n3ccnc3C)C2)cn1 (stereo not given) | -4.96 | 5.26 | -7.85 | 7.54 | 8.5 | 0.36 | 3.13 | 3.76 | 5.42 | 18.5 | -4.86 |
| O=C(NCc1ccccn1)Nc1cc(C(F)(F)F)c[nH]c1=O | -6.27 | 5.41 | -7.01 | 23.6 | 4.74 | 4.25 | 4.67 | 2.58 | 3.96 | 18.3 | -8.44 |
| CCCC(NC(=O)c1cc(C)ccc1C)c1nnn[nH]1 (stereo not given) | -4.53 | 13.3 | -5.34 | 20.1 | 7.89 | 20.8 | 11.7 | 12.3 | 6.01 | 13.6 | -1.49 |
| O=C(CCCc1cn[nH]c1)N1C[C@@H](CN2CCOCC2)[C@@H](CO)C1 | -5.38 | -5.48 | 0.507 | -3.16 | -2.74 | -2.27 | 4.08 | 5.26 | 0 | -5 | -2.89 |
| COc1ccc2cc(C(=O)N3CCCCC3Cn3cccn3)[nH]c2c1 (stereo not given) | -8.67 | 0 | 2.23 | 5.53 | -0.562 | 2.13 | 1.86 | 2.73 | 0 | 2.44 | -1.29 |
| Cc1noc(C)c1C(=O)NCC(C)N(C)C (stereo not given) | 1.71 | 16.2 | -3.02 | -9.99 | -7.71 | -1.29 | 21.5 | 11.2 | 3.96 | 13.4 | -3.89 |
| CC(C)C(Sc1nnnn1C1CC1)C(=O)NCc1cccnc1 (stereo not given) | -3.26 | 5.2 | 3.52 | -3.03 | -5.24 | 17.8 | 13.3 | 27.7 | 6.8 | 19.5 | -3.93 |
| O=C(NCC1CC1)[C@H]1C[C@H]2OCC[C@H]2N(Cc2ccoc2)C1 | -0.0445 | 21.6 | 4.14 | -14 | 1.86 | 6.69 | 6.09 | 32.6 | 3.24 | 15.4 | -0.46 |
| CC(C)NC(=O)c1ccc2c(c1)nc1n2CCN(C(C)C)C1 | -0.173 | 4 | 2.97 | 4.16 | -5.11 | -13.2 | 19.2 | -1.16 | 6.35 | 7.69 | -10.7 |
| CCCN1CCN(C(=O)C(C)n2cc(Br)cn2)CC1 (stereo not given) | -1.59 | 15.6 | 5.22 | 7.33 | 3.05 | -137 | 10.3 | -2.4 | 7.53 | 21 | -7.35 |
| COc1ccc2c(c1)CN(Cc1nc3c(cnn3C)c(=O)[nH]1)CC2 | -1.51 | 15.2 | -8.08 | 0.541 | 0.85 | 2.66 | 7.45 | 8.47 | 4.43 | 21.5 | -7.47 |
| COc1cccc(CCC2CCCN(C(=O)c3n[nH]c4c3CCC4)C2)c1 (stereo not given) | -4.51 | -18.9 | 3.21 | 4.19 | -1.35 | -8.1 | 5.69 | 46.1 | 11.1 | 2.44 | -1.85 |
